Data on 28 compounds can be found in PubChem BioAssay (NCATS).

Each structure is given as a SMILES string. Records with an inconclusive call do not appear. Active and inactive are the calls of the source. Calls follow the shape of the dose curve; as a rule, active = well fitted curve in the direction sought with a large enough effect; inconclusive = small, poorly fitted or top-dose-only effect, or another doubt; inactive = no such curve, though single readings can be large; an effect the other way counts as inactive or inconclusive.

For assay [1], the target named is Glutathione peroxidase 1 (Homo sapiens) (UniProt P07203). The assay is described as follows: Primary qHTS Assay for Inhibitors of Recombinant Selenoprotein Glutathione Peroxidase 1 (GPX1) (AID 1845191). Also: nearly all actives have a fitted effect of over 65% in size. An outline of the steps:
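GPX1 10 nM, GR 100 nM, GSH 1 mM, NADPH 0.5 mM, CHP 0.5 mM (final). 30-min cpd preincubation, RT. Ex340/Em450 read t=0, t=15 min.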
For orientation: qHTS replaces the single test concentration by a dilution series.

The target in assay [2] is Phospholipid hydroperoxide glutathione peroxidase GPX4 (Homo sapiens) (UniProt P36969). The assay is described as follows: Primary qHTS Assay for Inhibitors of Recombinant Selenoprotein Glutathione Peroxidase 4 (GPX4) (AID 1845192). Also: nearly all actives have a fitted effect of over 65% in size. An outline of the steps: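 qHTS, GR-coupled: GPX4 200 nM + cpd 30 min RT → GSH 1 mM, NADPH 0.5 mM, GR 100 nM → CHP 0.5 mM start; fluor 340/450 at t0 and t15 min; no-enzyme wells as control.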
Chain of Phospholipid hydroperoxide glutathione peroxidase GPX4 (Homo sapiens) (P36969 whole entry, looked up): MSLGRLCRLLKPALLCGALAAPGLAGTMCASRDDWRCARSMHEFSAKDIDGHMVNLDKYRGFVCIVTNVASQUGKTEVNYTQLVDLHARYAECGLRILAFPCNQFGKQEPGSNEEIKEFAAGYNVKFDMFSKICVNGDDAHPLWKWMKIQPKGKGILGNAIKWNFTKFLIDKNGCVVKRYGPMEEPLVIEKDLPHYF

Assay [3] in a line: Quantitative High-Throughput drug screen in 47 multiple myeloma cell lines against the NCATS MIPE library collection: FR4_PLB cell viability assay (AID 1918924; also: nearly all actives have a fitted effect of over 35% in size; also: potency is read from the fitted curve at half-maximal effect). In short, it runs like this:
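Relative luminescence from CellTiter-Glo served as the viability signal, referenced to DMSO-treated (100%) and cell-free medium (0%) controls. Treatment lasted 48 hours at 37C with 500 cells per well.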

Assay [4] can be described thus: Quantitative High-Throughput drug screen in 47 multiple myeloma cell lines against the NCATS MIPE library collection: ARP1_JJKsccF8 cell viability assay (AID 1918928; also: nearly all actives have a fitted effect of over 40% in size; also: potency is read from the fitted curve at half-maximal effect). An outline of the steps: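 Viability screen: myeloma cells (500/well) incubated 48 h at 37 °C, humidified 5% CO2, with pinned library compounds; CellTiter-Glo added, luminescence read; DMSO wells set 100%, medium-only wells 0%.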

A short description of assay [5]: Quantitative High-Throughput drug screen in 47 multiple myeloma cell lines against the NCATS MIPE library collection: ARD_JJKsccE7 cell viability assay (AID 1918929; also: potency is read from the fitted curve at half-maximal effect). An outline of the steps: (§1)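 qHTS of the MIPE 4.0 collection: 500 myeloma cells/well, 48 h drug exposure at 37C in 5% CO2, then CellTiter-Glo for 5 min at room temperature before luminescence reading.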

A short description of assay [6]: Quantitative High-Throughput drug screen in 47 multiple myeloma cell lines against the NCATS MIPE library collection: Delta47_JCRB cell viability assay (AID 1918925; also: nearly all actives have a fitted effect of over 45% in size; also: potency is read from the fitted curve at half-maximal effect). In short, it runs like this: as §1
Assay [7] can be described thus: Quantitative High-Throughput drug screen in 47 multiple myeloma cell lines against the NCATS MIPE library collection: EJM_DSMZ cell viability assay (AID 1918926; also: nearly all actives have a fitted effect of over 30% in size; also: potency is read from the fitted curve at half-maximal effect). An outline of the steps: as §1
Assay [8] is described as follows: Quantitative High-Throughput drug screen in 47 multiple myeloma cell lines against the NCATS MIPE library collection: AMO1_DSMZ cell viability assay (AID 1918927; also: nearly all actives have a fitted effect of over 30% in size; also: potency is read from the fitted curve at half-maximal effect). In short, it runs like this: as §1
Assay [9] concerns the target Luciferin 4-monooxygenase (Photinus pyralis) (UniProt P08659). The experiment in a line: Primary firefly luciferase (FLuc) qHTS assay for identification of artifact compounds. (AID 1845220). Also: series mostly up to about 54 µM; nearly all actives have a fitted effect of over 60% in size. In short, it runs like this:
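Reaction readout was CCD-imaged luminescence, taken 5 min after adding 10 nM purified firefly enzyme to compound-treated wells holding 10 uM luciferin and ATP in pH 7.6 buffer.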

Assay [10] can be described thus: Primary fluorescence-based thiol-reactive (MSTI) qHTS assay for identification of artifact compounds. (AID 1845221). Also: series mostly up to about 54 µM; nearly all actives have a fitted effect of over 65% in size. An outline of the steps: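 Compounds were incubated 1 h at room temperature in the dark with the MSTI probe (4 uM) in PBS pH 7.4, 2% DMSO. Signals were normalized between Acetyl-MSTI and MSTI.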
The test system of assay [11] is Nanoluciferase (engineered Oplophorus gracilirostris luciferase). The assay is described as follows: Primary Nanoluciferase (NLuc) qHTS assay for identification of artifact compounds. (AID 1845222).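 Also: NLuc secreted into diluted conditioned medium of S16 cells; series mostly up to about 54 µM.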 An outline of the steps: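 Concentration-response data were obtained by luminescence after 5 min with Nano-Glo substrate at 1:100. The enzyme was diluted S16 NLuc-expressing cell medium, preincubated with compound for 15 min at RT. Curves were fitted with a 4-parameter Hill model.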

Assay [12] is described as follows: Primary redox qHTS assay for identification of artifact compounds. (AID 1845223). In short, it runs like this: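 Redox-cycling detection via DTT (250 uM final) oxidation coupled to Amplex Red (25 uM)/HRP (250 mU/mL) in HBSS. 15 min preincubation plus 30 min after DTT, room temperature. Ex/Em 525/598 nm; 4-parameter Hill fit against DMSO and 10 uM DA3003.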

Chain of Glutathione peroxidase 1 (Homo sapiens) (P07203 whole entry, looked up): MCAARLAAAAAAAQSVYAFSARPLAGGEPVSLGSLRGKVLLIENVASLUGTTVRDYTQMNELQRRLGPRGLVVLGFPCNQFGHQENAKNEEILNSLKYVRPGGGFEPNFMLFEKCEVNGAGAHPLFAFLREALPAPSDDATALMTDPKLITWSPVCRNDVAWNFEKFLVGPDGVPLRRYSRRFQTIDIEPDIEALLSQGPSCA

In the case of `O=c1ccn([C@@H]2O[C@H](CO)[C@H](O)[C@@H]2F)c(=O)[nH]1`, the Potency result in assay [1], in assay [2], in [3], in [4] and in assay [5] was “inactive” each time.

`CCCCCCCCc1ccc(CCC(N)(CO)CO)cc1`: the Potency result in assay [1] and in assay [2] was “inactive” in each case. The Potency in [6] was 5260 nM (active); in assay [7], 23500 nM (active); in assay [8] it was 8330 nM (active); in assay [4] it was 10500 nM (active); in [5], 14800 nM (active).

For the compound `CCCCC(=O)O[C@]1(C(=O)CO)[C@@H](C)C[C@H]2[C@@H]3CCC4=CC(=O)C=C[C@]4(C)[C@@]3(F)[C@@H](O)C[C@@]21C`, the Potency entry in assay [1], in assay [2], in [3], in assay [7] and in assay [8] was “inactive” in each case.

As to `O=C(NC1CC1)c1cccc(-c2ccc3c(NC(=O)C4CC4)n[nH]c3c2)c1`, the Potency result in assay [1] and in assay [2] was “inactive” in each case. The values for the Potency in assay [3], in assay [6] and in assay [4] were 2090 nM (active), 7430 nM (active) and 14800 nM (active), respectively.

In the case of `CC1(C)O[C@@H]2C[C@H]3[C@@H]4CCC5=CC(=O)C=C[C@]5(C)[C@@H]4[C@@H](O)C[C@]3(C)[C@]2(C(=O)CO)O1`, the Potency entry in [1], in assay [2], in assay [3] and in assay [7] was “inactive” throughout. For the same compound, the Potency in assay [4] was 37.2 nM (active); in [5] it was 5.3 nM (active).

In the case of `COc1cc2c(cc1OC)[C@@H]1C(=O)c3ccc4c(c3O[C@@H]1CO2)C=CC(C)(C)O4`, the Potency entry in [1] and in assay [2] was “inactive” throughout. Also, the Potency in assay [3] is 4180 nM (active); in assay [6] it was 10.5 nM (active); in assay [8], 93.5 nM (active); in assay [4] it was 59 nM (active); in assay [5], 23.5 nM (active).

As for `C#Cc1cccc(Nc2ncnc3cc(OCCOC)c(OCCO)cc23)c1`, the Potency entry in [1] and in assay [2] was “inactive” throughout. For the same compound, the Potency in assay [3] was 7430 nM (active); in assay [6] it was 1050 nM (active); in assay [8] it was 2350 nM (active); in assay [4], 23500 nM (active); in assay [5], 418 nM (active).

Turning to `COc1cc([C@@H]2c3cc4c(cc3[C@H](O)[C@H]3COC(=O)[C@@H]23)OCO4)cc(OC)c1OC`, the Potency result in assay [1] and in assay [2] was “inactive” in each case. For the same compound, the Potency in assay [6] is 166 nM (active); in [7], 590 nM (active); in [8] it was 26.4 nM (active); in [4], 52.6 nM (active); in assay [5], 59 nM (active).

For the compound `COc1cc(OC)c(NC(=O)Nc2cc(C)on2)cc1Cl`, the Potency result in assay [1], in assay [2], in assay [3], in assay [6], in [8] and in assay [4] was “inactive” in each case.

`CC(C)C[C@H](NC(=O)CNC(=O)c1cc(Cl)ccc1Cl)B1OC(=O)CC(CC(=O)O)(C(=O)O)O1` (some centres undefined): the Potency entry in assay [1] and in [2] was “inactive” in each case. Besides, the Potency in assay [6] is 33.2 nM (active); in assay [7], 83.3 nM (active); in [8], 23.5 nM (active); in [4], 33.2 nM (active); in assay [5], 52.6 nM (active).

Turning to `CN1C(C(=O)Nc2ccccn2)=C(O)c2sc(Cl)cc2S1(=O)=O`, the Potency entry in assay [1], in assay [2] and in assay [5] was “inactive” in each case. In addition, the values for the Potency in assay [6] and in assay [4] were 2960 nM (active) and 2640 nM (active), respectively.

For `C[C@@H](NCc1cc2ccccc2[nH]1)c1cccc2ccccc12`, the Potency result in [1], in assay [2] and in [7] was “inactive” throughout.

Turning to `NC(=O)c1cccc(-c2cccc(OC(=O)NC3CCCCC3)c2)c1`, the Potency entry in assay [1], in assay [2], in assay [7], in assay [8], in assay [4] and in assay [5] was “inactive” each time.

With `Cc1cnc(NC(=O)Nc2cc(Br)c(C)cc2OC[C@@H]2CNCCO2)cn1`, the Potency entry in [1] and in [2] was “inactive” in each case. The Potency in assay [3] was 590 nM (active); in [6], 5260 nM (active); in assay [4], 13200 nM (active); in [5], 1180 nM (active).

Take `CCCNS(=O)(=O)Nc1ncnc(OCCOc2ncc(Br)cn2)c1-c1ccc(Br)cc1`: the Potency result in assay [1], in assay [2], in assay [3], in assay [4] and in assay [5] was “inactive” each time. Besides, the Potency in [6] is 2640 nM (active).

In the case of `COc1ccc(Nc2cc(-c3cnc(N)nc3)nc(N3CCOCC3)n2)cn1`, the Potency result in [1] and in assay [2] was “inactive” each time. Moreover, the Potency in [3] was 4180 nM (active); in assay [6], 1480 nM (active); in [8] it was 3720 nM (active); in assay [4], 469 nM (active); in assay [5], 372 nM (active).

For the compound `COc1cc2ncnc(Nc3cccc(Br)c3)c2cc1OC`, the Potency entry in [1] and in assay [2] was “inactive” throughout. Further, the Potency in assay [6] is 1480 nM (active); in assay [8] it was 3720 nM (active); in assay [5], 16600 nM (active).

For `O=C(O)CCCCCC(=O)NN=C1CCCC1`, the Potency result in assay [1], in [2], in assay [3], in assay [7], in assay [8] and in [4] was “inactive” in each case. Besides, the Potency entry in assay [5] was “inactive”.

As for `CCn1c(=O)c2c(nc(C=Cc3ccc(OC)c(OC)c3)n2C)n(CC)c1=O`, the Potency entry in assay [1], in assay [2], in assay [3], in assay [6] and in assay [4] was “inactive” throughout.

As to `OC[C@H]1OC(O)C[C@@H](O)[C@H]1O` (some centres undefined), the Potency entry in [1], in [2], in assay [3], in [7] and in assay [4] was “inactive” throughout.

Take `COC(=O)[C@H](CCCN=C(N)N)NS(=O)(=O)c1ccc(C)cc1`: the Potency entry in assay [1], in assay [2], in assay [3], in [7], in assay [8] and in assay [4] was “inactive” throughout. In [5], the Potency result was “inactive”.

`O=C1NC(O)CCN1[C@@H]1O[C@H](CO)[C@H](O)[C@H]1O` (some centres undefined): the Potency result in [1], in assay [2], in assay [3], in assay [6], in assay [7] and in assay [5] was “inactive” each time.

`O=[N+]([O-])c1cn2c(n1)OC[C@@H](OCc1ccc(OC(F)(F)F)cc1)C2`: the Potency result in assay [1], in [2], in assay [3], in [6], in assay [7] and in assay [4] was “inactive” in each case. The Potency result in [5] was “inactive”.

For `N#Cc1c(NC(=O)c2cccc3ccccc23)sc2c1CCCC2`, the Potency result in [1] and in [2] was “inactive” each time. The Potency in assay [3] is 209 nM (active); in assay [6], 418 nM (active); in assay [8], 118 nM (active); in [4], 418 nM (active); in [5], 296 nM (active).

As for `C[C@H](CCC(=O)O)[C@H]1CCC2C3C[C@H](O)[C@@H]4C[C@H](O)CC[C@]4(C)C3CC[C@@]21C` (some centres undefined), the Potency entry in assay [1], in [2], in assay [3], in [7], in assay [8] and in [4] was “inactive” each time.

For `C[C@](Cc1c[nH]c2ccccc12)(NC(=O)OC1C2CC3CC(C2)CC1C3)C(=O)NC[C@H](NC(=O)CCC(=O)O)c1ccccc1` (some centres undefined), the Potency result in [1], in assay [3], in [7] and in assay [4] was “inactive” each time.

`CCC[C@H]1C[C@H](C(=O)N[C@@H]([C@@H]2O[C@@H](SC)[C@@H](O)[C@@H](O)[C@@H]2O)[C@H](C)Cl)N(C)C1`: the Potency entry in [2], in [9], in assay [10], in assay [12], in assay [3] and in assay [7] was “inactive” in each case. Moreover, the Potency entry in assay [8] and in assay [4] was “inactive” in each case. Moreover, the result in assay [11] was inactive.

For `O=S(=O)(O)CCSSCCS(=O)(=O)O`, the Potency entry in [1], in assay [3], in assay [6], in [7], in assay [4] and in [5] was “inactive” each time.
